Experimental data published in PubChem BioAssay (NCATS).
Where “and” joins values, the source holds several entries; their conditions need not be identical. Equal values may be shown once. Inconclusive results are not listed. A call without a number means that no potency is given here. Calls of active or inactive are those of the source. Calls follow the shape of the dose curve; as a rule, active = well fitted inhibition curve with a large enough effect; inconclusive = small, poorly fitted or top-dose-only effect; inactive = flat fitted curve, though single readings scatter.

target: Voltage-gated inwardly rectifying potassium channel KCNH2 (Homo sapiens) (UniProt Q12809); experiment: qHTS Assay for Small Molecule Inhibitors of the Human hERG Channel Activity (AID 588834); settings: U2OS BacMam hERG, FluxOR thallium flux fluorescence; series mostly up to 46.1 µM;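 also: lower thallium flux fluorescence means stronger hERG block; nearly all actives have a fitted effect of over 50% in size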
Description: NIH Chemical Genomics Center [NCGC]
National Institutes of Environmental Health Sciences [NIEHS]
National Toxicology Program [NTP]
We have developed a 1536-well cell-based assay for quantitative high throughput screening (qHTS) to determine in vitro hERG channel blockage as a measure of cardio toxicity with small molecules. This particular assay uses the U2OS cell line which is derived from human osteosarcoma.
NCGC Assay Protocol Summary:
HERG assay (FluxORTM thallium flux assay) was initially developed by Invitrogen/Molecular Probes, and then miniaturized into 1536-well plate in a homogeneous format by NCGC. This assay measures the activity of potassium channel using thallium dye (FluxOR) flux as surrogate measurement for potassium into the cells with a FDSS-7000 kinetic plate reader (Hamamatsu Corp., Hamamatsu City, Japan). The hERG ion channel is transduced into mammalian cells (U2OS) using a baculovirus (Bacmam) construct harboring the hERG K+ ion channel. So far we screened LOPAC1280 library (Sigma), the NTP collection of 1408 compounds, and the NCGC Pharmaceutical Collection (NPC), in which many well defined HERG blockers are present. The rank order potencies of many of these compounds are similar to that of other HERG assays (membrane potential, Rb+ flux, patch clamp, etc). This quick and homogeneous assay is also found to be sensitive, specific, and robust.
Using the FluxORTM thallium flux assay, the activity of potassium channel using thallium dye (FluxOR) flux as surrogate measurement for potassium into the cells was measured in the U2OS cell line transduced with hERG K+ ion channel using a baculovirus (Bacmam) using Opti-MEM medium (Invitrogen) containing 2% fetal calf serum (FCS, HyCone) following loading buffer addition, compound treatment for around 10 minutes and finally adding stimulation buffer. The assay was performed in black clear Kalypsys 1536-well plates. In the screen, Astemizole was used as positive controls. Library compounds were measured for their ability to cause hERG channel blockage in the cell line, as reflected by a decrease in fluorescence intensity, in a concentration-dependent manner. […] AC50 values were determined from concentration-response data modeled with the standard Hill equation.
qHTS protocol for hERG-U2OS cellular assay
[Step] [Parameter] [Value] [Description]
1. Day 1: Replace medium in 70-80% confluent T225 flask with 2.5 mL of hERG-BacMam virus plus 12.5 mL of phosphate buffered saline (PBS) (corresponding roughly to a multiplicity of infection ratio of 100 virus particles/cell)
2. Incubation: 4 hrs @ room Temperature in Dark
3. Reagent; Remove virus; wash once with 25 ml DPBS
4. Reagent; 35 ml culture medium
5. Incubation; 37 °C overnight
6. Day2: Reagent; 3 uL; 2000 U2OS cells/well
7. Time; 4 hr; 37 °C incubation
8. Loading buffer; 1 uL; 0.7X;
9. Incubation: 1hr @ RT in Dark.
12. Time; 10min; 37 °C incubation
13. Read fluorescence Intensity on FDSS for 10 Sec with 1 sec interval
14. Reagent; 1 uL; stimulation buffer
15. Read fluorescence Intensity on FDSS for 2 min with 1 sec interval
16. Detection; Fluorescence Intensity; FDSS
Potency is read from the fitted curve at half-maximal effect.

Chain of Voltage-gated inwardly rectifying potassium channel KCNH2 (Homo sapiens) (Q12809 whole entry, looked up): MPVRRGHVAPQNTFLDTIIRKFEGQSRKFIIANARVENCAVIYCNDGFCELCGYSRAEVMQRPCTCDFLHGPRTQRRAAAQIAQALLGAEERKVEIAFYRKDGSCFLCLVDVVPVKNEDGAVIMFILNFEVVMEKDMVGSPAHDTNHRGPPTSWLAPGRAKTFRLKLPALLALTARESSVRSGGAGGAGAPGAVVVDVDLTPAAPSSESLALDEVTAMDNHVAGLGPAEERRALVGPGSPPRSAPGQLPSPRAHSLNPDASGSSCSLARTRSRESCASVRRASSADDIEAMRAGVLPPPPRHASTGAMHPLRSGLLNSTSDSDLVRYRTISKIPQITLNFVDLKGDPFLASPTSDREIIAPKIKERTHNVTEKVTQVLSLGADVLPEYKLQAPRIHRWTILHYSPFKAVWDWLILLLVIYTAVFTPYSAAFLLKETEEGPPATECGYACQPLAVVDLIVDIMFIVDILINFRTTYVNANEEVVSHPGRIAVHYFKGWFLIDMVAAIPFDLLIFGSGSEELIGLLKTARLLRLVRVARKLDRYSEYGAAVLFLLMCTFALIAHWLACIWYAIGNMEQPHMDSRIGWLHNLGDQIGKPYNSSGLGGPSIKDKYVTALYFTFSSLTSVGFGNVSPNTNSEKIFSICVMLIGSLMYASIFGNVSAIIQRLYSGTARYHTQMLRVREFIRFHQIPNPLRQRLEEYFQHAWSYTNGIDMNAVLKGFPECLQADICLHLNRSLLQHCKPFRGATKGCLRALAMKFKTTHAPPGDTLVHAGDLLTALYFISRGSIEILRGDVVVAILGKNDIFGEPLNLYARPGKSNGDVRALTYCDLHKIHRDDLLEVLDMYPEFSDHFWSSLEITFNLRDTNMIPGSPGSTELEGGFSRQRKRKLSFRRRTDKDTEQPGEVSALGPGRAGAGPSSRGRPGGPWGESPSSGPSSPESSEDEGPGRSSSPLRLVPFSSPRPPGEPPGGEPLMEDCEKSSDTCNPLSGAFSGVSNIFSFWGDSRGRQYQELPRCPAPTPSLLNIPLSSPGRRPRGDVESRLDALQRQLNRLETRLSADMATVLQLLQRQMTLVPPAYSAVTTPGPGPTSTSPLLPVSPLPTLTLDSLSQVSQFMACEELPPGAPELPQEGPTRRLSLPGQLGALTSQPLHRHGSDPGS

| Compound | Potency |
| --- | --- |
| O=C(c1ccc(F)cc1)C1CCN(CCn2c(=O)[nH]c3ccccc3c2=O)CC1 | 3.55 µM (active) and 562 nM (active) |
| COC(=O)Nc1nc2ccc(C(=O)c3cccs3)cc2[nH]1 | inactive |
| Clc1ccccc1C(c1ccccc1)(c1ccccc1)n1ccnc1 | 10 µM (active) and 11.2 µM (active) |
| C[C@@H]1CC(=O)NN=C1c1ccc(NN=C(C#N)C#N)cc1 | inactive |
| Cn1c(=O)c2c(ncn2C)n(C)c1=O | inactive |
| Cc1ccc(C(=O)Nc2ccc(S(=O)(=O)O)c3cc(S(=O)(=O)O)cc(S(=O)(=O)O)c23)cc1NC(=O)c1cccc(NC(=O)Nc2cccc(C(=O)Nc3cc(C(=O)Nc4ccc(S(=O)(=O)O)c5cc(S(=O)(=O)O)cc(S(=O)(=O)O)c45)ccc3C)c2)c1 | inactive |
| Nc1ccn([C@H]2CC[C@@H](CO)O2)c(=O)n1 | inactive |
| O=C1N(c2ccccc2)c2ccccc2C1(Cc1ccncc1)Cc1ccncc1 | inactive |
| NC12CC3CC(CC(C3)C1)C2 | inactive |
| O=c1c(-c2ccc(O)cc2)coc2cc(O)cc(O)c12 | inactive |
| O=c1[nH]cc(F)c(=O)[nH]1 | inactive |
| C[C@H]1c2cccc(O)c2C(O)=C2C(=O)[C@]3(O)C(O)=C(C(N)=O)C(=O)[C@@H](N(C)C)[C@@H]3[C@@H](O)[C@@H]21 | inactive |
| CC(C)(Oc1ccc(C2CC2(Cl)Cl)cc1)C(=O)O (stereo not given) | inactive |
| CC(C)Cc1ccc(C(C)C(=O)O)cc1 (stereo not given) | inactive |
| Clc1ccc2nsnc2c1NC1=NCCN1 | inactive |
| CCC1(C)CC(=O)NC1=O (stereo not given) | inactive |
| NC(CO)C(=O)NNCc1ccc(O)c(O)c1O (stereo not given) | inactive |

| Compound | Potency |
| --- | --- |
| CC1(CN2CCC(n3c(=O)[nH]c4ccccc43)CC2)OCc2ccccc2-n2cccc21 (stereo not given) | 11.2 µM (active) |
| COc1ccc2c(c1)c(CC(=O)O)c(C)n2C(=O)c1ccc(Cl)cc1 | inactive |
| COc1ccccc1N1CCN(CC(O)COc2cccc3ccccc23)CC1 (stereo not given) | 3.16 µM (active) and 794 nM (active) |
| CN1C(C(=O)Nc2ccccn2)=C(O)c2ccccc2S1(=O)=O | inactive |
| COc1cc2nc(N(C)CCCNC(=O)C3CCCO3)nc(N)c2cc1OC (stereo not given) | inactive |
| CC(C(=O)O)c1cccc(C(=O)c2ccccc2)c1 (stereo not given) | inactive |
| CS(=O)(=O)Nc1ccc([N+](=O)[O-])cc1Oc1ccccc1 | inactive |
| OCCN(CCO)c1nc(N2CCCCC2)c2nc(N(CCO)CCO)nc(N3CCCCC3)c2n1 | inactive |
| Cc1cn([C@H]2C[C@H](N=[N+]=[N-])[C@@H](CO)O2)c(=O)[nH]c1=O | inactive |
| CC(C)NCC(O)COc1ccc(CCOCC2CC2)cc1 (stereo not given) | inactive |
| COc1ccc(C2CNC(=O)C2)cc1OC1CCCC1 (stereo not given) | inactive |
| CC12CC3CC(C)(C1)CC(N)(C3)C2 | inactive |
| CCOC(=O)C(C)(C)Oc1ccc(Cl)cc1 | inactive |
| Cc1cc(C(C)(C)C)c(O)c(C)c1CC1=NCCN1 | 11.2 µM (active) |
| CCC1(c2ccccc2)C(=O)NCNC1=O | inactive |
| COc1cc2nc(N3CCN(C(=O)c4ccco4)CC3)nc(N)c2cc1OC | inactive |
| Cc1cn([C@H]2C=C[C@@H](CO)O2)c(=O)[nH]c1=O | inactive |
| NC(=O)NO | inactive |
